Results reported in PubChem BioAssay AID1159580 (chemical genetic matrix, 2015).
Several values for one entry are separate records, joined by “and”; a condition that tells them apart may be missing. Equal values may be shown once. About 2,000 (36%) of roughly 5,500 compounds were called active. Roughly 18% stayed inconclusive and do not appear here. Cut-off read from the data, not from the text of the source: active = normalized growth mostly below about 0.91 (no sharp cut-off); inconclusive = no clear call, values can overlap the other calls; inactive = mostly above about 0.92. The list shows a part of the results.

Test: chemical genetic growth profiling, strain panel (AID 1159580);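 note: tested at 20 µM; growth read once vehicle control cultures reached saturation at 30 °C; 1 = growth at the plate median or of vehicle wells; lower values mean less growth of the strain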
Details: S. cerevisiae deletion strains, growth OD

Measured: normalized growth

COC(=O)C(O)c1ccccc1 (stereo unspecified)
inactive: locus YAL021C, strain ccr4, active compounds read low 1.02 | locus YAL026C, strain drs2, active compounds read low 1.01 | locus YAL030W, strain snc1, active compounds read low 0.984 | locus YBL061C, strain skt5, active compounds read low 0.996 | locus YBR009C, strain hhf1, active compounds read low 1.01 | locus YBR021W, strain FUR4, active compounds read low 1.06 | locus YBR023C, strain chs3, active compounds read low 1.01 | locus YBR171W, strain sec66, active compounds read low 0.99 | locus YBR229C, strain ROT2, active compounds read low 0.999 | locus YBR231C, strain swc5, active compounds read low 0.961 | locus YBR279W, strain paf1, active compounds read low 0.999 | locus YCL011C, strain gbp2, active compounds read low 1.02 | locus YCL016C, strain dcc1, active compounds read low 1.02 | locus YCL029C, strain bik1, active compounds read low 0.982 | locus YCL069W, strain vba3, active compounds read low 1 | locus YCR088W, strain abp1, active compounds read low 0.99 | locus YDL005C, strain med2, active compounds read low 0.984 | locus YDL035C, strain GPR1, active compounds read low 1.05 | locus YDL040C, strain nat1, active compounds read low 0.991 | locus YDL074C, strain BRE1, active compounds read low 1.05 | locus YDL101C, strain DUN1, active compounds read low 0.977 | locus YDL134C, strain PPH21, active compounds read low 0.964 | locus YDL185W, strain tfp1, active compounds read low 0.949 | locus YDL192W, strain arf1, active compounds read low 1.01 | locus YDR001C, strain nth1, active compounds read low 0.99 | locus YDR069C, strain doa4, active compounds read low 0.996 | locus YDR101C, strain arx1, active compounds read low 1.05 | locus YDR137W, strain rgp1, active compounds read low 1.01 | locus YDR159W, strain sac3, active compounds read low 0.973 | locus YDR162C, strain NBP2, active compounds read low 0.975 | locus YDR195W, strain ref2 0.909 | locus YDR297W, strain sur2, active compounds read low 0.992 | locus YDR318W, strain mcm21, active compounds read low 0.985 | locus YDR334W, strain swr1, active compounds read low 0.98 | locus YDR335W, strain msn5, active compounds read low 1.01 | locus YDR388W, active compounds read low 0.973 | locus YDR392W, strain spt3, active compounds read low 1.02 | locus YDR502C, strain sam2, active compounds read low 0.969 | locus YEL003W, strain gim4, active compounds read low 0.99 | locus YEL037C, strain rad23, active compounds read low 0.992 | locus YEL061C, strain CIN8 (second series), active compounds read low 0.983 | locus YEL061C, strain CIN8, active compounds read low 0.991 | locus YER015W, strain faa2, active compounds read low 1.01 | locus YER016W, strain bim1, active compounds read low 0.993 | locus YER110C, active compounds read low 0.984 | locus YER111C, strain swi4, active compounds read low 0.981 | locus YER155C, strain BEM2 (second series), active compounds read low 0.978 | locus YER155C, strain BEM2, active compounds read low 0.988 | locus YER167W, strain BCK2, active compounds read low 1.01 | locus YFR010W, strain ubp6, active compounds read low 0.974 | locus YGL078C, strain dbp3, active compounds read low 0.974 | locus YGL086W, strain mad1, active compounds read low 0.996 | locus YGL167C, strain pmr1, active compounds read low 0.995 | locus YGL173C, strain kem1, active compounds read low 0.981 | locus YGL227W, strain vid30, active compounds read low 1 | locus YGL240W, strain doc1, active compounds read low 0.99 | locus YGL248W, strain PDE1, active compounds read low 0.983 | locus YGL253W, strain hxk2, active compounds read low 0.983 | locus YGR078C, strain PAC10, active compounds read low 0.974 | locus YGR135W, strain pre9, active compounds read low 0.941 | locus YGR229C, strain SMI1, active compounds read low 0.961 | locus YGR252W, strain gcn5, active compounds read low 1.02 | locus YHR013C, strain ard1, active compounds read low 1 | locus YHR027C, strain rpn1, active compounds read low 0.986 | locus YHR030C, strain SLT2, active compounds read low 1.02 | locus YHR079C, strain IRE1 (second series), active compounds read low 0.971 | locus YHR079C, strain IRE1, active compounds read low 0.996 | locus YHR094C, strain hxt1, active compounds read low 0.983 | locus YHR129C, strain ARP1, active compounds read low 0.993 | locus YHR142W, strain chs7, active compounds read low 1.02 | locus YHR200W, strain rpn10, active compounds read low 0.963 | locus YIL066C, strain RNR3, active compounds read low 1.02 | locus YIL073C, strain SPO22, active compounds read low 0.977 | locus YIL125W, strain kgd1, active compounds read low 1 | locus YIR030C, strain dcg1, active compounds read low 0.975 | locus YJL092W, strain hpr5, active compounds read low 0.991 | locus YJL095W, strain BCK1 (second series), active compounds read low 0.985 | locus YJL095W, strain BCK1, active compounds read low 0.963 and 1.01 | locus YJL115W, strain asf1, active compounds read low 0.981 | locus YJL129C, strain trk1, active compounds read low 0.992 | locus YJL134W, strain LCB3, active compounds read low 0.992 | locus YJL154C, strain vps35, active compounds read low 0.986 | locus YJL164C, strain tpk1, active compounds read low 1.03 | locus YJL166W, strain qcr8, active compounds read low 1.04 | locus YJL168C, strain set2, active compounds read low 0.976 | locus YJL187C, strain SWE1 (second series), active compounds read low 0.98 | locus YJL187C, strain SWE1, active compounds read low 0.997 | locus YJR043C, strain POL32, active compounds read low 1.09 | locus YJR066W, strain TOR1, active compounds read low 0.939 | locus YKL009W, strain mrt4, active compounds read low 1.05 | locus YKL068W, active compounds read low 0.982 | locus YKL085W, strain MDH1 (second series), active compounds read low 0.976 | locus YKL085W, strain MDH1, active compounds read low 0.976 | locus YKL160W, strain elf1, active compounds read low 1.04 | locus YKL190W, strain CNB1, active compounds read low 0.975 | locus YKR001C, strain vps1, active compounds read low 1.02 | locus YKR026C, strain gcn3, active compounds read low 0.981 | locus YKR091W, strain srl3, active compounds read low 0.993 | locus YLL001W, strain dnm1, active compounds read low 0.985 | locus YLL026W, active compounds read low 0.991 | locus YLL041C, strain sdh2, active compounds read low 1.02 | locus YLR027C, strain aat2, active compounds read low 1.02 | locus YLR039C, strain RIC1, active compounds read low 1 | locus YLR058C, strain SHM2, active compounds read low 1.01 | locus YLR102C, strain apc9, active compounds read low 0.981 | locus YLR113W, strain HOG1, active compounds read low 0.983 | locus YLR221C, strain rsa3, active compounds read low 0.999 | locus YLR258W, strain gsy2, active compounds read low 1.02 | locus YLR262C, strain YPT6 (second series), active compounds read low 1.05 | locus YLR268W, strain sec22, active compounds read low 1.03 | locus YLR320W, strain mms22, active compounds read low 0.999 | locus YLR342W, strain FKS1, active compounds read low 1 | locus YLR357W, strain rsc2, active compounds read low 0.983 | locus YLR370C, strain arc18, active compounds read low 0.994 | locus YLR371W, strain rom2, active compounds read low 0.983 | locus YLR384C, strain iki3, active compounds read low 0.98 | locus YLR418C, strain cdc73, active compounds read low 0.953 | locus YML016C, strain PPZ1, active compounds read low 0.977 | locus YML032C, strain rad52, active compounds read low 1.01 | locus YML120C, strain ndi1, active compounds read low 1.01 | locus YML124C, strain tub3, active compounds read low 0.988 | locus YMR058W, strain fet3, active compounds read low 1 | locus YMR078C, strain ctf18, active compounds read low 0.974 | locus YMR125W, strain sto1, active compounds read low 0.998 | locus YMR129W, active compounds read low 0.995 | locus YMR205C, strain PFK2, active compounds read low 1.02 | locus YMR223W, strain ubp8, active compounds read low 0.975 | locus YMR231W, strain pep5, active compounds read low 0.977 | locus YMR307W, strain GAS1, active compounds read low 1.22 | locus YNL067W, strain RPL9B, active compounds read low 0.965 | locus YNL071W, strain lat1, active compounds read low 1.01 | locus YNL153C, strain GIM3, active compounds read low 0.964 | locus YNL183C, strain NPR1, active compounds read low 0.946 | locus YNL209W, strain ssb2, active compounds read low 1.01 | locus YNL233W, strain BNI4, active compounds read low 0.993 | locus YNL248C, strain rpa49, active compounds read low 0.983 | locus YNL250W, strain rad50, active compounds read low 0.943 | locus YNL271C, strain bni1, active compounds read low 0.968 | locus YNL298W, strain CLA4, active compounds read low 0.989 | locus YNL307C, strain MCK1, active compounds read low 0.985 | locus YNL322C, strain KRE1 (second series), active compounds read low 0.992 | locus YNR049C, strain mso1, active compounds read low 0.993 | locus YNR052C, strain pop2, active compounds read low 0.975 | locus YOL012C, strain htz1 0.732 | locus YOL147C, strain pex11, active compounds read low 0.986 | locus YOR001W, strain rrp6, active compounds read low 0.964 | locus YOR061W, strain CKA2, active compounds read low 1.02 | locus YOR069W, strain VPS5, active compounds read low 0.992 | locus YOR070C, strain gyp1, active compounds read low 1.01 | locus YOR080W, strain dia2, active compounds read low 0.98 | locus YOR083W, strain WHI5, active compounds read low 1.05 | locus YOR106W, strain vam3, active compounds read low 1.02 | locus YOR136W, strain idh2, active compounds read low 0.989 | locus YOR144C, strain elg1, active compounds read low 0.998 | locus YOR184W, strain ser1, active compounds read low 1.09 | locus YOR231W, strain MKK1, active compounds read low 1.01 | locus YOR265W, strain rbl2, active compounds read low 0.998 | locus YOR270C, strain vph1, active compounds read low 1.01 | locus YOR290C, strain snf2, active compounds read low 1.06 | locus YOR316C, strain cot1, active compounds read low 0.966 | locus YPL051W, strain arl3, active compounds read low 0.979 | locus YPL078C, strain atp4, active compounds read low 1.04 | locus YPL106C, strain sse1, active compounds read low 0.997 | locus YPL240C, strain hsp82, active compounds read low 0.993 | locus YPL241C, strain CIN2, active compounds read low 0.986 | locus YPL256C, strain CLN2, active compounds read low 0.978 | locus YPR119W, strain clb2, active compounds read low 0.952 | locus YPR141C, strain kar3, active compounds read low 0.961 | locus YPR163C, strain tif3, active compounds read low 0.983 | locus YPR167C, strain met16, active compounds read low 0.979 | strain wtn01, active compounds read low 1.01
